ALDH1A1 block: qHTS Assay for Inhibitors of Aldehyde Dehydrogenase 1 (ALDH1A1); Aldehyde dehydrogenase 1A1 (Homo sapiens), P00352; Purified ALDH1A1, NADH fluorescence, propionaldehyde substrate; Potency, µM (doses to about 75.3 µM), inactives show at the highest dose activity, negative = inhibition, usual class: inhibitors; hit rate 7.3% among 220,000; AID 1030, 2008;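 also: plate controls were no enzyme wells and a reference inhibitor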
Target sequence (P00352 whole entry, looked up): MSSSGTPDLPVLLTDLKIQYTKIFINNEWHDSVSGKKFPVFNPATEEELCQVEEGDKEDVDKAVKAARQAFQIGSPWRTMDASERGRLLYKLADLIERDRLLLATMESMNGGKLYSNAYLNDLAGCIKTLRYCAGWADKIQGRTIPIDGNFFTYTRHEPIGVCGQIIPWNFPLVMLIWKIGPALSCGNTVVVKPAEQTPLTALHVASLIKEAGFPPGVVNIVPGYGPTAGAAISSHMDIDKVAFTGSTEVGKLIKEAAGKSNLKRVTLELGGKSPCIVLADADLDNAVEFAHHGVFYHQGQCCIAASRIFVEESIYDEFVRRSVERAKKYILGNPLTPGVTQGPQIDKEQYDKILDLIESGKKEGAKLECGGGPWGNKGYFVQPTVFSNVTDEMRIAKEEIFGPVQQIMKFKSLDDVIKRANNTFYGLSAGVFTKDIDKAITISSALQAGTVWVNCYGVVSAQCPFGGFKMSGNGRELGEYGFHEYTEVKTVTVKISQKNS
Luc counter: Counterscreen for Luciferase (Kinase-Glo TM) Inhibition; AID 1379, 2008; Potency, µM (series often up to 38.3 µM), without a hit: top-dose activity change, negative = inhibition, hits mostly inhibitors; hit rate 0.28% among 200,000; Kinase-Glo luciferase, ATP luminescence, 8 min; active = well fitted curve in the direction sought with a large enough effect; inconclusive = small, poorly fitted or top-dose-only effect, or another doubt; inactive = no such curve, though single readings can be large; an effect the other way counts as inactive or inconclusive; also: nearly all actives have a fitted effect of over 60% in size
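Compound is pinned into ATP-containing buffer (10 uM ATP, imidazole pH 7.2, 7 mM MgCl2). Kinase-Glo luciferase reagent is then added. Light output is recorded following an 8-min room-temperature incubation.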
IMPase Li cell: qHTS Assay for Identifying the Cell-Membrane Permeable IMPase Inhibitors: Potentiation with Lithium; CHO-M1 cells, IP1 TR-FRET (IP-One), carbachol + lithium; Potency, µM (series often up to 59.4 µM), without a hit: top-dose activity, negative = IMPase inhibition, actives largely listed as inhibitors; hit rate 0.35% among 210,000; AID 1457, 2008; active = well fitted curve in the direction sought with a large enough effect; inconclusive = small, poorly fitted or top-dose-only effect, or another doubt; inactive = no such curve, though single readings can be large; an effect the other way counts as inactive or inconclusive;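 also: IP1 builds up when IMPase is blocked and the TR-FRET signal falls; plate controls were basal vehicle for no effect and high inhibitor control for full effect; nearly all actives have a fitted effect of over 50% in size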
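CHO-M1, 2000 cells/well, 16–30 h culture; cpd + low Li+, 30 min 37C; lysis with d2-IP1/Eu-anti-IP1 Ab, 10 min RT; TR-FRET 665/620 ratio and 620 channel; AC50 via Hill.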
HPGD inh: qHTS Assay for Inhibitors of HPGD (15-Hydroxyprostaglandin Dehydrogenase). 15-hydroxyprostaglandin dehydrogenase [NAD(+)] (Homo sapiens), P15428. purified HPGD, NADH fluorescence kinetic, PGE2 substrate. Potency, µM, for the others: at the highest dose activity change, negative = inhibition, usual class: inhibitors. hit rate 4.3% among 150,000. AID 894, 2007
Target sequence (P15428 whole entry, looked up): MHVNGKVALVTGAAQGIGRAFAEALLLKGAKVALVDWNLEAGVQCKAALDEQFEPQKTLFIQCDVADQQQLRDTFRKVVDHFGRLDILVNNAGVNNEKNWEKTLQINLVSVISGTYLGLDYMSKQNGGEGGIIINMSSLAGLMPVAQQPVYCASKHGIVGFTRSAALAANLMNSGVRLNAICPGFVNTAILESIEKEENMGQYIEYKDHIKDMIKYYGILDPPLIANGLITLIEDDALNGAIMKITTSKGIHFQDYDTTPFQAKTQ
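NADH formation kinetics: reaction with 30 uM PGE2 and 1 mM NAD+ (final), 20 nM enzyme, Tris-HCl pH 8 with Tween 20, after 15 min compound preincubation at room temperature. Fluorescence change, last versus first of five reads.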
LMNA splice mod: qHTS Assay for Modulators of Lamin A Splicing | HeLa LMNA splicing GFP/RFP minigene ratio, 48 h | Potency, µM (doses to about 46.1 µM), inactives show at the highest dose ratio change, negative = inhibition, usual class: inhibitors | hit rate 0.01% among 200,000 | AID 1487, 2009; active = well fitted inhibition curve with a large enough effect in the signal ratio, with a control signal flat, not every such curve was filed as active; inconclusive = small, poorly fitted or top-dose-only effect, or effect the other way, or a change in a side signal; the % refers to the signal ratio
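S3 HeLa cells stably expressing lamin A-EGFP splicing minigene plus DsRed2, 600 cells/well, 48 h compound exposure at 37C. Laser-scanning cytometry; analysed as GFP (500-530 nm)/RFP (575-640 nm) total intensity ratio; 0.5% DMSO vehicle.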
* marks the source's active call; other numbers are inactive results; ? = inconclusive; / = not tested or not shown; [ ] = dose if it differs, or a comment. An excerpt weighted towards active compounds, which were near 9% of everything screened. Unless noted, calls follow the shape of the dose curve; as a rule, active = well fitted inhibition curve with a large enough effect (not every such curve was filed as active); inconclusive = small, poorly fitted or top-dose-only effect, or another doubt; inactive = no such curve, though single readings can be large or run the other way. Unless noted, % is scaled to controls: 0 for no effect and ±100 for the full control effect; potency is read from the fitted curve at half-maximal effect.

SMILES	ALDH1A1 block	Luc counter	IMPase Li cell	HPGD inh	LMNA splice mod
CC(=O)n1nc(-c2cccc(C)c2)nc1SCC(=O)Nc1ccccc1	4%	-1%	4%	-18%	-9%
S=c1[nH]nc(CCc2ccccc2)n1-c1ccccc1	?	2%	2%	16µM*	-4%
CCOc1ccccc1NC(=O)C1=C(C)NC(=S)NC1c1cccs1 (stereo not drawn)	0.63µM*	0%	-2%	-14%	?
Fc1ccccc1COc1ccc2ccccc2c1CNc1nn[nH]n1	-12%	0%	0%	/	?
O=C(CCCCCn1c(SCc2ccncc2)nc2ccccc2c1=O)NCc1ccco1	25µM*	0%	20%	18µM*	-18%
CC(C)(C)N1C(=O)[C@H]2[C@@H]3[C@H](O)C=CC(=O)[C@H]3CC[C@H]2C1=O	9%[13.5 µM]	/	/	/	/
CC(C)CNC(=O)c1cccc(NC(=O)c2ccc(Cl)c([N+](=O)[O-])c2)c1	2%	0%	16%	-22%	?
O=C1OC(c2ccccc2)/C(=C(/O)c2ccc(Cl)cc2)C1=O (stereo not drawn)	38µM*	-2%	?	35µM*	2%
CSc1nc2sc3c(c2c(=O)n1C)CCC(C)C3 (stereo not drawn)	25µM*	-5%	6%[38.3 µM]	-11%	8%
CC(=O)c1ccc(NC(=O)Cn2c(=O)nc(-c3ccccc3)c3cc(Cl)ccc32)cc1	/	/	/	/	-17%[46 µM]
Cc1ccc(S(=O)(=O)NCCN=C(CN2CCCC2)NS(=O)(=O)c2ccc(C)cc2)cc1	4.5µM*	-2%	5%[38.3 µM]	1%	4%
O=C(/C=C/c1ccc(Br)cc1)c1ccc(NC2=NCCCS2)cc1	12%	-11%	-17%	8.9µM*	?
CC(C)(C)C(=O)Nc1nc2c(s1)COc1ccccc1-2	-8%	3%	33%[38.3 µM]	-19%	?
O=C(c1ccccc1Cl)N1CCC(c2nc3c(nnn3Cc3ccco3)c(=O)[nH]2)CC1	28µM*	-2%	3%	14µM*	-10%
COc1ccc(C(=O)NCc2ccc3[nH]c(C)cc3c2)cc1OC	20µM*	-10%	0%	/	/
COc1ccc(NS(=O)(=O)c2cc(NC(=O)CC3CCCC3)ccc2N2CCOCC2)cc1	3.2µM*	4%	3%	/	3%[46 µM]
CCOc1ccc(C(=O)CSc2nnc(C3CC3)n2C)cc1	7.9µM*	0%	-1%	-25%	-13%
O=C(c1c[nH]c(C(=O)C(Cl)(Cl)Cl)c1)c1ccc(F)cc1Cl	1µM*	1%	9%	/	?
CCCc1cc(=O)[nH]c(SCc2cccc(C)c2)n1	?	-3%	-3%[38.3 µM]	14µM*	9%
COC(=O)n1c(=S)oc2cc(Cl)ccc21	14µM*	0%	18%[38.3 µM]	22µM*	7%
Cc1cccc(OCC(=O)NNC(=O)C2CCCCC2C(=O)O)c1 (stereo not drawn)	2%	1%	-10%	-15%	?
CNC(=O)C1CCN(C(=O)N2CC(C)Oc3ccc(Cl)cc32)CC1 (stereo not drawn)	/	/	/	/	-15%[46 µM]
Cn1cc(C(=O)N/N=C/C(Br)=C/c2ccccc2)ccc1=O	?	2%	18%	28µM*	?
CCCN1CCc2c(sc(NC(=S)NC(=O)c3ccccc3)c2C#N)C1	7.9µM*	-2%	15%	/	?
Cn1cccc1Cc1nnc(SCC(=O)NCc2ccccc2Cl)n1-c1ccc(F)cc1	-13%	0%	-5%[38.3 µM]	-5%	-6%
SMILES	ALDH1A1 block	Luc counter	IMPase Li cell	HPGD inh	LMNA splice mod
CCN(CC)c1ccc(/C=N/Nc2cccc(C)c2)c(O)c1	10µM*	3%	-4%	22µM*	8%
CSc1nc(-c2ccco2)nn1C(=O)c1cccs1	?	-5%	-6%[38.3 µM]	?	4%
CC1CN(CCOCCSc2ccccc2)CC(C)O1 (stereo not drawn)	-4%	0%	11%	/	-18%[46 µM]
O=C(NNS(=O)(=O)c1ccc(Cl)cc1)c1ccc(S(=O)(=O)N2CCCCC2)cc1	?	-4%	0%	-6%	-10%
O=C(NC1CCCc2ccccc21)C1CCN(S(=O)(=O)N2CCCCCC2)CC1 (stereo not drawn)	4.5µM*	1%	13%[38.3 µM]	-6%	11%
Cc1cc2oc(=O)cc(CN3CCC(C)CC3)c2cc1Cl	20µM*	0%	15%[38.3 µM]	-23%	-3%
O=c1c(Cc2ccccc2)c(O)ccn1Cc1ccc2c(c1)OCO2	2.2µM*	1%	3%	/	-5%[46 µM]
OC[C@H]1O[C@@H](n2cnc3cncnc32)[C@H](O)[C@@H]1O	-3%	1%	-6%	-12%	?
CC(C)c1ccc(C2NC(=S)NC3=C2C(=O)CCC3)cc1 (stereo not drawn)	4µM*	0%	14%	-2%	?
CCN1C(=O)CC(N2CCN(c3ccc(C(=O)c4ccccc4)cc3)CC2)C1=O (stereo not drawn)	?	-3%	-7%[38.3 µM]	22µM*	?
Cc1cc([N+](=O)[O-])cc2c1NCC1CC=CC21 (stereo not drawn)	?	0%	-8%	-2%	-5%
CSc1ccccc1N=CC1=C(O)CC(C)(C)CC1=O	2µM*	3%	4%	-30%	-4%
Cc1cccc(/C=C/C(=O)c2ccc(NC3=NCCCS3)cc2)c1	-12%	0%	13%	-22%	?
Cc1ccc(S(=O)(=O)N/N=C/c2cc(Br)c(C)o2)cc1	5.6µM*	-5%	9%[38.3 µM]	-26%	25%
CSc1nnc(C)c(=O)n1COC(=O)/C=C/c1ccc2c(c1)OCO2	?	-3%	1%	/	?
O=C(COC(=O)C1=COCCO1)NC(=O)c1ccc(OC(F)F)cc1	2%	2%	-4%	/	-6%[9.22 µM]
COCCn1c(=S)[nH]c2ccc(N(C)C)cc2c1=O	?	-1%	?	-30%	12%
COc1ccc(C(=O)C(CN2CCCC2)c2ccccc2)cc1 (stereo not drawn)	25µM*	-2%	23%[38.3 µM]	-8%	?
O=C(COC(=O)/C=C/c1ccco1)Nc1ccc(F)cc1Cl	-9%	-2%	3%	/	7%[46 µM]
CC(C)n1cnnc1SCC(=O)Nc1ccc(Br)cc1F	?	1%	-6%	/	/
CN(C)S(=O)(=O)c1ccc(Cl)c(NC(=O)COC(=O)CCSc2ccccc2)c1	25µM*	-1%	-5%	-1%	-14%
Cc1ccc2occ(C3NC(C(=O)O)CS3)c(=O)c2c1 (stereo not drawn)	?	1%	-6%	-12%	-28%
COc1ccc(CNCC(O)COc2cccc3c2OC(C)(C)C3)cc1 (stereo not drawn)	-6%	0%	2%	/	/
CCOC(=O)Cn1c(=O)c2c(nc(N3CCCCC3)n2Cc2ccccc2)n(C)c1=O	14µM*	2%	33%[38.3 µM]	-10%	?
CC(=O)c1ccc(NC(=O)CN(C)S(=O)(=O)c2cc3c(cc2Cl)NC(=O)CO3)cc1	/	/	/	/	3%[46 µM]
